High-throughput results (PubChem BioAssay)
PAFAH1B3 FP inh: PAFAH1B3 enzyme inhibitors, primary screen, biochemical, fluorescence polarization, human | recombinant PAFAH1B3, FP-rhodamine probe | inhibition, % at 3.39 µM | hit rate 0.28% among 340,000;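 active means inhibition above the screen-wide average of all tested compounds plus 3 SD, cut at about 25% in these data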
Pemphigus Ab inh: inhibitors of pemphigus antibody binding to DSG3, primary screen, biochemical, bead-based, flow cytometry, scFv-GFP | hit rate 0.48% among 310,000 | AID 588358, 2011 | binding (percent of control), % at 10 µM | DSG3-coupled beads, scFv-anti-DSG3-GFP binding; active compounds read low | Desmoglein-3 (Homo sapiens), P32926;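 active means binding more than 3 SD below its plate's average and above zero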;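 further: hits lower antibody fragment binding to DSG3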
PAFAH2 FP inh: PAFAH2 enzyme inhibitors, primary screen, biochemical, fluorescence polarization, human. Platelet-activating factor acetylhydrolase 2, cytoplasmic (Homo sapiens), Q99487. recombinant PAFAH2, FP-rhodamine activity probe. inhibition, % at 3.39 µM. hit rate 0.99% among 340,000;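 active means inhibition above the mean over all tested compounds plus 3 SD, cut at about 30% in these data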;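 further: inhibitors block probe labeling of enzyme so polarization drops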
pPAFAH FP inh: pPAFAH enzyme inhibitors, primary screen, biochemical, fluorescence polarization, human; recombinant pPAFAH, FP-rhodamine probe fluorescence polarization; inhibition, % at 3.39 µM; hit rate 1.5% among 330,000; AID 463082, 2010;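 active means inhibition above the mean inhibition across the screen plus 3 SD, cut at about 25% in these data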;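 further: inhibitors block binding of the rhodamine activity-based probe so polarization drops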
Target sequence (Q13093 whole entry, looked up): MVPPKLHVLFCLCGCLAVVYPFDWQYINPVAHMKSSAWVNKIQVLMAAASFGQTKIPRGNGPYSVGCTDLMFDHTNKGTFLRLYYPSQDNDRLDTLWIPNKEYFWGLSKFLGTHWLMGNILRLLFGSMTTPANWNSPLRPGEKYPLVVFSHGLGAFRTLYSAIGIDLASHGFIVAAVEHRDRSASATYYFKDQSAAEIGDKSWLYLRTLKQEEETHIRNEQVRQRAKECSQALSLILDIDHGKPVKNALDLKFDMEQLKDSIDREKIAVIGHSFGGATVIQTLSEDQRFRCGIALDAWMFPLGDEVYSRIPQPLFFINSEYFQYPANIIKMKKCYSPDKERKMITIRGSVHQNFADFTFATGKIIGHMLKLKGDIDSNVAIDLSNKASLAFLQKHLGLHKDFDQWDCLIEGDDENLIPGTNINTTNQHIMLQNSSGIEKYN
M18AAP inhibitor: PfM18AAP inhibitors, malaria aminopeptidase, primary screen, biochemical, QFRET, recombinant enzyme; hit rate 1.2% among 290,000; AID 1822, 2009; H-Glu-NHMec fluorogenic cleavage; inhibition, % at 7.35 µM;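 active means inhibition above the campaign mean inhibition over all tested compounds plus 3 SD, cut at about 28% in these data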
PAFAH1B2 FP inh: PAFAH1B2 enzyme inhibitors, primary screen, biochemical, fluorescence polarization, human. recombinant PAFAH1B2, FP-rhodamine activity probe. inhibition, % at 3.39 µM. Platelet-activating factor acetylhydrolase IB subunit alpha2 (Homo sapiens), P68402. hit rate 1.2% among 340,000;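 active means inhibition above the mean of all tested compounds plus 3 SD, cut at about 24% in these data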
pPAFAH FP conf: pPAFAH (PLA2G7) enzyme inhibitors, confirmation, biochemical, fluorescence polarization, human; AID 463230, 2010; recombinant pPAFAH, FP-Rh probe fluorescence polarization; inhibition, % at 3.39 µM; hit rate 72% among 2,300; shares compounds with pPAFAH FP inh;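 active means mean inhibition of the triplicate above the hit cutoff set for the earlier primary screen, cut at about 25% in these data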
Numbers stand for hits; . = inactive; / = no result shown. This is a sample that favours compounds with a hit; in the whole collection about 3.8% have one here.

SMILES | PAFAH1B3 FP inh | Pemphigus Ab inh | PAFAH2 FP inh | pPAFAH FP inh | M18AAP inhibitor | PAFAH1B2 FP inh | pPAFAH FP conf
Fc1ccc(COc2ccccc2C(=S)N2CCCC2)cc1 | . | . | . | . | . | . | /
O=C(Nc1ccc(C(=O)N2CCCC2)cc1)C1CCC1 | . | . | . | / | / | . | /
COC(=O)/C(=C/Nc1ccc(O)cc1)[N+](=O)[O-] | . | / | . | 37 | . | . | .
COc1ccc(N2CCC(CNC(=O)Nc3ccc(Cl)cc3)C2)cc1 (configuration not stated) | . | . | . | 36 | . | . | .
O=S(=O)(Nn1c(O)c(C=C2N=c3ccccc3=N2)sc1=S)c1ccccc1 | . | . | . | . | . | . | /
Oc1c(Cl)cc(Cl)cc1/C=N/NC(=S)NC1CC2C=CC1C2 (configuration not stated) | 26 | . | 68 | 36 | . | . | 34
CCc1cccc(NC(=O)CSc2nnc(Cc3ccc(OC)cc3)c(=O)[nH]2)c1 | . | . | . | . | / | . | /
COc1c(OC(C)=O)c(=O)n2c3ccccc3c3ccnc1c32 | . | . | . | . | / | . | /
CC(OC(=O)CCC(=O)N1CCN(S(=O)(=O)c2ccc3ccccc3c2)CC1)C(=O)NC(N)=O (configuration not stated) | . | . | . | . | . | . | /
O=C1CC(=C2c3ccccc3-c3ccccc32)C(=O)N1CCCCN1CCN(c2ccccc2)CC1 | . | . | . | 41 | . | . | .
C#CCNc1cc(C)nc2ncnn12 | . | . | . | 51 | . | . | .
Cc1ccccc1CC(=O)N1CCC(CCC(=O)NC2CC2)CC1 | / | . | / | / | / | / | /
Cc1ccc(N=Cc2cc(Cc3ccccc3Cl)cc([N+](=O)[O-])c2O)c(O)c1 | . | . | . | 48 | . | . | 62
CN(C)/C=C/C(=O)/C=C/c1ccc(Cl)cc1 | . | . | . | 37 | . | . | .
CN(Cc1ccccc1)C(=S)Nc1ccc2nc3n(c(=O)c2c1)CCCCC3 | . | . | . | . | . | . | /
O=C(O)c1ccc(N=Nc2c(O)ccc3ncccc23)cc1 | 33 | . | . | 39 | . | . | 56
O=C(Nc1cccnc1Cl)c1ccc2c(Cl)c3c(nc2c1)CCC3 | . | . | . | / | . | . | /
CCOC(=O)N1CCN(S(=O)(=O)c2ccc(C(=O)NNc3nc4ccc(Cl)cc4s3)cc2)CC1 | . | . | . | 38 | . | . | 39
CCN(CC)C(=O)C1=C(C)N(Cc2ccc(OC)cc2)C(=O)C(CC(=O)NCc2cccs2)C1 (configuration not stated) | / | . | / | / | / | / | /
C[C@H]1CN([C@@H](C)CO)C(=O)c2cc(Br)cnc2O[C@H]1CN(C)Cc1ccccc1C(=O)O | / | . | / | / | / | / | /
CC(=O)NC(c1cccs1)c1cc([N+](=O)[O-])c2cccnc2c1O (configuration not stated) | . | . | . | 49 | . | . | 46
CCCCOc1cc(NCc2ccccc2)c2ncn(C(C)C)c2c1 | . | . | . | 36 | / | . | 39
Cc1ccc(NS(=O)(=O)c2ccc(-c3cnc(C4CC4)o3)cc2)c(C)c1 | . | . | . | 53 | . | . | 46
COc1ccc(N=C2NC(=O)/C(=C/c3ccc(O)c(OC)c3)S2)cc1 | . | / | . | . | . | . | /
CN(Cc1ccccc1)C(=O)COC(=O)c1ccccc1NS(=O)(=O)c1cccc(N)c1 | . | . | . | . | . | . | /
SMILES | PAFAH1B3 FP inh | Pemphigus Ab inh | PAFAH2 FP inh | pPAFAH FP inh | M18AAP inhibitor | PAFAH1B2 FP inh | pPAFAH FP conf
O=C1CC(=O)N(Cc2ccco2)C(=O)N1 | . | . | . | 37 | . | . | .
CC1CC(C)CN(S(=O)(=O)c2cccc(C(=O)N3CCN(c4ccc(F)cc4)CC3)c2)C1 (configuration not stated) | . | . | . | . | / | . | /
COc1ccccc1NC(=O)COC(=O)C1CCCC1 | . | . | . | . | / | . | /
CCOc1ccc(S(=O)(=O)N2CCC(C(=O)Nc3ccccc3N3CCCC3)CC2)cc1 | / | . | / | / | / | / | /
C#CCNc1cc(-c2ccccc2)nc2ncnn12 | . | . | . | . | . | . | /
O=C1/C(=C/C=C/c2ccco2)SC(=S)N1NS(=O)(=O)c1ccccc1 | 45 | 51 | 67 | 74 | . | 32 | 69
CCCCCCN1C[C@@H](n2cc(-c3ccc(F)cc3)nn2)[C@H](O)C[C@@H]1c1ccc(Cl)cc1 | / | . | / | / | / | / | /
COc1ccc(CNC(=O)COC(=O)C2(C)CC2(Cl)Cl)cc1 (configuration not stated) | . | / | . | . | / | . | /
CN(c1ccccc1)S(=O)(=O)c1cccc(C(=O)NCCc2ccc(O)c(O)c2)c1 | . | . | . | 37 | 40 | . | 43
Cc1ccc(S(=O)(=O)Nc2ccc3c(c2)nc2n3CCN(Cc3ccccc3)C2)cc1 | . | . | . | . | . | . | /
CC(=O)c1ccc(N2CCN(C(=O)c3ccc(Cn4c(=S)[nH]c5ccc(N6CCOCC6)cc5c4=O)cc3)CC2)cc1 | . | . | . | 49.2 | . | . | .
COc1ccc(COC(=O)c2cc([N+](=O)[O-])ccc2N2CCOCC2)cc1F | . | . | . | 43 | / | . | .
Cc1cc(C)nc(NC2=NCCN2C(=S)Nc2c(C)cccc2C)n1 | . | . | . | . | . | . | /
CC(=O)Nc1ccc(S(=O)(=O)NNC(=O)c2ccc([N+](=O)[O-])cc2)cc1 | . | . | . | . | . | . | /
CCC(C)[C@H](NC(=O)Nc1ccccc1F)C(=O)OC (some centres not stated) | . | / | . | . | . | . | /
C/C(=N\NC(=O)c1ccccc1O)C1C(=O)c2ccccc2C1=O | 28 | . | 30 | 49 | . | . | 40
Cc1c(N/C(=N/S(=O)(=O)c2ccc(Cl)cc2)c2ccccc2)c(=O)n(-c2ccccc2)n1C | / | / | / | 82 | . | / | .
CCOc1ccc(-c2ccc(/C=C3/C(=N)N4C(C)=CSC4=NC3=O)o2)c([N+](=O)[O-])c1 | . | . | . | 45 | . | . | 37
COC(=O)N/N=C/c1cn(CCOc2cccc(OC)c2)c2ccccc12 | . | . | . | . | . | . | /
Cc1cc(C)n(-c2ccc(C(=O)OCC(=O)c3ccc(Br)s3)cc2)n1 | . | . | 50 | 36 | . | . | 27
